This note sets out measurements from PubChem BioAssay.

Experiment [1] can be described thus: yeast TOR pathway RPL19A-GFP modulators, primary screen, cell-based, S. cerevisiae, multiplex flow cytometry (AID 1862).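 Further: lower values mimic rapamycin by blocking the RPL19A rise seen in DMSO cells.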 Conditions: S. cerevisiae RPL19A-GFP strain, flow cytometry fluorescence, 3 h; at 10 µM; stronger effect = lower value.
Experiment [2] can be described thus: modulators of MEP2-GFP levels in yeast, primary screen, S. cerevisiae, multiplex flow cytometry (AID 1867;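 active means GFP response, as percent of the DMSO control, above the screen-wide mean plus 3 SD, about 139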;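 further: median GFP channel fluorescence of barcode-gated MEP2-GFP cells measured by flow cytometry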). Particulars: S. cerevisiae MEP2-GFP strain, 3 h, at 10 µM, stronger effect = higher value, 100% means same as DMSO wells. (A flow cytometer gives signals particle by particle.)
A short description of experiment [3]: modulators of CIT2-GFP expression in yeast, primary screen, S. cerevisiae, GFP fusion, multiplex flow cytometry (AID 1870;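 active means percent response above a set limit, the screen-wide mean plus 3 SD, cut at about 130% in these data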;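 further: barcoded CIT2-GFP strain pooled with four other GFP strains with rapamycin as positive control; median GFP fluorescence per well over plate mean of DMSO wells so 100% = DMSO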). Conditions: 3 h, at 10 µM, stronger effect = higher value.
Experiment [4] can be described thus: modulators of LAP4-GFP expression in yeast, primary screen, S. cerevisiae, multiplex flow cytometry (AID 1873;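 active means GFP signal, as percent of the solvent control, above the screen mean plus 3 SD, about 149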). Particulars: 3 h, at 10 µM, stronger effect = higher value.
The nature of experiment [5]: modulators of AGP1-GFP expression in yeast TOR pathway, primary screen, cell-based, multiplex flow cytometry, S. cerevisiae (AID 1887;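 active means GFP signal above the screen-wide mean plus 3 SD, that is over about 124.5% of the solvent control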;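 further: AGP1-GFP fusion strain of S. cerevisiae within a five-strain barcoded multiplex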). Conditions: 3 h, at 10 µM, stronger effect = higher value.
Experiment [6] in a line: inhibitors of CD8+ T cell-vesicle binding, pilot screen, LFA-1/ICAM-1 modulator project, MLPCN validation set, flow cytometry (AID 2523;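 active means response below a set limit, under 55% cells CD8-positive and vesicle-bound, and CD8 cells' 90th-percentile brightness under 279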;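 on vesicle binding response: mean PE anti-B7-1 fluorescence of CD8+ cells relative to row control; 100% = QL9-loaded vesicles with DMSO vehicle in the same plate row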). Conditions: 2C mouse CD8+ T cells, at 7 µM, stronger effect = lower value; double positive events: measured here: CD8+/vesicle+ event percentage.
Experiment [7] deals with Integrin beta-1 (Homo sapiens) + Integrin alpha-4 (Homo sapiens) (UniProt P13612+P05556). Briefly: inhibition of HUTS-21 binding to VLA-4, pilot screen, VLA-4 allosteric modulator project, U937 cells, HUTS-21 mAb, flow cytometry, validation set (AID 2674;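 active means inhibition above 50%, about 3 SD of the validation set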;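 further: antibody binding induced by the VLA-4 ligand LDV present at three times its Kd; 0% = LDV ligand with antibody and no compound and 100% = antibody without LDV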). Conditions: HUTS-21 LIBS mAb binding, at 6.7 µM, stronger effect = higher value, binding induced by LDV ligand.
Experiment [8] can be described thus: superoxide lowering in aged yeast cells, pilot screen, validation compound set (AID 2706;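 active means superoxide response below 65% of plate, a cut near 3 SD across the whole screen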;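 further: yeast exposed to compound for one week at 30 degrees C before staining; 100% = mean of all compound wells on the same plate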). Conditions: S. cerevisiae aging, superoxide DHE fluorescence; at 10 µM; stronger effect = lower value.
Experiment [9] concerns the target Beta-adrenergic receptor kinase 1 (Homo sapiens) (UniProt P25098). Briefly: GRK2 binders displacing RNA aptamer, biochemical, validation, human GRK2, bead flow cytometry (AID 488806;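 active means aptamer binding inhibition above 30%, about 3 SD of noise from non-fluorescent compounds; inactive means inhibition at or below 30%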). Particulars: bead-bound GRK2, FAM-aptamer displacement, at 10 µM, stronger effect = higher value.
The target of experiment [10] is Beta-2 adrenergic receptor (Homo sapiens) (UniProt P07550). Description: beta2AR agonists driving receptor internalization, pilot screen, cell-based, FAP fluorogen, flow cytometry, validation set (AID 504459;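 active means percent response above 42, roughly 3 SD of non-fluorescent test compounds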;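 further: agonist-driven loss of surface beta2AR via internalization measured by FAP dye flow cytometry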). Particulars: Am2.2-beta2AR cells, FAP surface receptor flow cytometry; at 10 µM; stronger effect = higher value.
For experiment [11], the target named is AP-2 complex subunit beta (Homo sapiens) (UniProt P63010). Description: inhibitors of arrestin peptide binding to AP2, pilot screen, biochemical, validation set, GST-AP2 beads, flow cytometry (AID 504541;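 active means inhibition above 54%, about 3 SD of non-fluorescent compounds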;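 further: AP2 carries R879A mutation and is captured from E. coli lysate; bead-bound FITC arrestin peptide fluorescence measuring arrestin peptide binding to AP2; 0% = DMSO wells and 100% = excess unlabeled arrestin peptide control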). Conditions: FITC arrestin peptide, at 10 µM, stronger effect = higher value, AP2 beta2 appendage fragment, R879A mutant.
Experiment [12] can be described thus: yeast V-ATPase proton transport modulators, S. cerevisiae, pHLuorin, HTS validation (AID 504600; in the data active means response above about 15%;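 further: plate controls were DMSO for no effect and reference compound for full effect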). Conditions: S. cerevisiae pHLuorin cytosolic pH, at 10 µM, stronger effect = higher value.
Experiment [13] relates to anti-desmoglein-3 scFv antibody binding to human DSG3. Briefly: inhibitors of anti-DSG3 scFv binding to DSG3, pilot screen, biochemical, validation compound set, bead-based, flow cytometry (AID 588368;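 active means binding below the plate cutoff, the plate median minus 3 SD, with a reading above zero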;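 further: signal is the median channel fluorescence of bead-bound GFP antibody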). Conditions: Protein G beads, DSG3-Fc, scFv-GFP binding, at 10 µM, stronger effect = lower value.
Experiment [14] can be described thus: inhibitors of fungal efflux pumps CDR1, CDR2, MDR1, pilot screen, validation compound set, multiplex, phenotypic (AID 588506;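 active means efflux inhibition above 0.42, the validation set average plus 4 SD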;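 further: Nile Red retained in cells so higher fluorescence means more efflux inhibition; 0 = negative control wells and 1 = enniatin B 25 µM full block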). Particulars: S. cerevisiae pump-expressing triplex, Nile Red efflux flow cytometry; at 10 µM; stronger effect = higher value; the pumps come from Candida albicans.
Experiment [15] has as its target ATP-binding cassette sub-family B member 6 (Homo sapiens) (UniProt Q9NP58). Briefly: ABCB6 transporter inhibitors, pilot screen, K562-ABCB6 cells, flow cytometry, validation set (AID 588550;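 active means inhibition above the screen-wide mean plus 3 SD, about 51%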;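 further: 0% = DMSO wells and 100% = benzethonium chloride 70 µM positive control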). Conditions: K562-ABCB6 porphyrin accumulation, 1 h, at 10 µM, stronger effect = higher value.
Experiment [16] can be described thus: promoters of myeloid differentiation in arrested cells, primary screen, cell-based, GFP/MAC1 double positive, flow cytometry, validation set (AID 588685;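 active means differentiation response of at least 50%, scaled between solvent and reference control, from cells with both markers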;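 further: compound exposure lasts four days before antibody staining and flow analysis; 0% = DMSO wells and 100% = 5 µM fulvestrant positive control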). Particulars: ER-HoxA9 marrow cells, stronger effect = higher value, normalized: vehicle 0, fulvestrant 100.

Inconclusive results are not listed. Calls of active or inactive are those of the source. Unless noted, no stated cut-off is given here; in the data, active means percent of DMSO control GFP below about 86%; inactive means the rest, inconclusive results apart.

Beta-adrenergic receptor kinase 1 (Homo sapiens), sequence (P25098 whole entry, looked up): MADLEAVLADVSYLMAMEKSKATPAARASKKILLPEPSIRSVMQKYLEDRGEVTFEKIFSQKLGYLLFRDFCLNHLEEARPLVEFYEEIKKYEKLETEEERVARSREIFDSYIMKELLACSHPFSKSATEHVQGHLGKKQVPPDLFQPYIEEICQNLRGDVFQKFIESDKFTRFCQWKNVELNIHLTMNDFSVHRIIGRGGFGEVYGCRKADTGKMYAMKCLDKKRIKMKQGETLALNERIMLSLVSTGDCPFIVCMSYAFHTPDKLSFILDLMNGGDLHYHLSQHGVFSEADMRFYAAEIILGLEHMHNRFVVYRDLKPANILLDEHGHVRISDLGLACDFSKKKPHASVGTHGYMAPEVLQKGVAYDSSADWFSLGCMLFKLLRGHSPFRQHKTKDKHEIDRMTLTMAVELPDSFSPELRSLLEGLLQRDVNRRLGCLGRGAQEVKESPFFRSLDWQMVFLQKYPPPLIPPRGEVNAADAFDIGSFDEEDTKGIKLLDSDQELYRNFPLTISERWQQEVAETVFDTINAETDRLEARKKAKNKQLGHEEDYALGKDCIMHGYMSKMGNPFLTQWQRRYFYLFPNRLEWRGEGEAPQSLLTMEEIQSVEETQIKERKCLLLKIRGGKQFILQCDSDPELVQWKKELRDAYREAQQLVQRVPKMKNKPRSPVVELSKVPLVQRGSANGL
Beta-2 adrenergic receptor (Homo sapiens), sequence (P07550 whole entry, looked up): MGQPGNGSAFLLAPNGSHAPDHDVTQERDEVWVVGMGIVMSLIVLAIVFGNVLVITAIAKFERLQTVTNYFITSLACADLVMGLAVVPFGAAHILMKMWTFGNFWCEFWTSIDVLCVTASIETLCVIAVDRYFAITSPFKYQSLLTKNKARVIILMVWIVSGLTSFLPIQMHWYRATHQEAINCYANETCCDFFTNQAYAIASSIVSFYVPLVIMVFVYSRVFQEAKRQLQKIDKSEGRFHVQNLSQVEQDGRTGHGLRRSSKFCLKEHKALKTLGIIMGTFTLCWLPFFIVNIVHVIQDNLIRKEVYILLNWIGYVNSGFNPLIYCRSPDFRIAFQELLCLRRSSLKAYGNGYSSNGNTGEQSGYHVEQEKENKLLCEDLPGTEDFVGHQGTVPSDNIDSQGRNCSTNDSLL
ATP-binding cassette sub-family B member 6 (Homo sapiens), sequence (Q9NP58 whole entry, looked up): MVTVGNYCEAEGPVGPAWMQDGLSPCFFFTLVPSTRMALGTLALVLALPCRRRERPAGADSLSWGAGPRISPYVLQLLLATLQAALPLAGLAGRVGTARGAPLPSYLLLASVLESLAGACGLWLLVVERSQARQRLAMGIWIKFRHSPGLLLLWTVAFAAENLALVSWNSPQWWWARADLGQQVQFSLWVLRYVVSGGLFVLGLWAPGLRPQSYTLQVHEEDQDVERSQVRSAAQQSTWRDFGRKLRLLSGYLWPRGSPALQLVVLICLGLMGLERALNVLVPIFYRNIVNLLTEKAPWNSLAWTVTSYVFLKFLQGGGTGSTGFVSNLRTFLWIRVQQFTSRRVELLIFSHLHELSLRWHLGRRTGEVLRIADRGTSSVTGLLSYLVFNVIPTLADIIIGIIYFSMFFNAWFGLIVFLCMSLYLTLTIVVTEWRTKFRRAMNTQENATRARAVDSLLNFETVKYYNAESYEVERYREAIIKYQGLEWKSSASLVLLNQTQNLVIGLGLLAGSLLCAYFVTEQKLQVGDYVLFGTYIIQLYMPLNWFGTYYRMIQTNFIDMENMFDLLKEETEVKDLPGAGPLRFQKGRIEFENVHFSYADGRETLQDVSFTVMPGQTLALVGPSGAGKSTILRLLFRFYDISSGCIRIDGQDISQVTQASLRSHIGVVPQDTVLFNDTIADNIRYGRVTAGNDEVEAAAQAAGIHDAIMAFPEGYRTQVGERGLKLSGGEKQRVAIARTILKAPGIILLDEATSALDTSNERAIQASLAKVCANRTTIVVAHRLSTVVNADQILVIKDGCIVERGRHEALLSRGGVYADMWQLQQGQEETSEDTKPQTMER
Integrin beta-1 (Homo sapiens) + Integrin alpha-4 (Homo sapiens), sequence (P05556 whole entry, looked up): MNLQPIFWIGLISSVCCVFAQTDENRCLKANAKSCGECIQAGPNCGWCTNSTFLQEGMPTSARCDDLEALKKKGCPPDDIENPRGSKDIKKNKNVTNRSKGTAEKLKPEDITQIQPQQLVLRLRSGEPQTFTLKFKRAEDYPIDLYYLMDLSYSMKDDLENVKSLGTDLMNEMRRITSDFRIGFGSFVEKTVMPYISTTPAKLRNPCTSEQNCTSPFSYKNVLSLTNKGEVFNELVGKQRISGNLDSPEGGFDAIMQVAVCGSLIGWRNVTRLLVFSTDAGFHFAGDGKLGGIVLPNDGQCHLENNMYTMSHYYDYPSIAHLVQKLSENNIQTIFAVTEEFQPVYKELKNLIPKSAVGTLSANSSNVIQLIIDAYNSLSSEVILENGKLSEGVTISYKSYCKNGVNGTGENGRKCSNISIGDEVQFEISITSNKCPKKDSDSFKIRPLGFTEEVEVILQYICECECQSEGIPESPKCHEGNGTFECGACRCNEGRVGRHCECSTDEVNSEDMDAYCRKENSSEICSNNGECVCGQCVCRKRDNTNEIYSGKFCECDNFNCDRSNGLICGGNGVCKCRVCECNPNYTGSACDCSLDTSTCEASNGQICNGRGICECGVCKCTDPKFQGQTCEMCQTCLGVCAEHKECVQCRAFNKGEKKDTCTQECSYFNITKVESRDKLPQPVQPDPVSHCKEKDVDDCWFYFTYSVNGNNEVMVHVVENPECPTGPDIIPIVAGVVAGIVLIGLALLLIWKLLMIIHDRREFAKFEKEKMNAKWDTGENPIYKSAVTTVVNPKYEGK
Integrin beta-1 (Homo sapiens) + Integrin alpha-4 (Homo sapiens), sequence (P13612 whole entry, looked up): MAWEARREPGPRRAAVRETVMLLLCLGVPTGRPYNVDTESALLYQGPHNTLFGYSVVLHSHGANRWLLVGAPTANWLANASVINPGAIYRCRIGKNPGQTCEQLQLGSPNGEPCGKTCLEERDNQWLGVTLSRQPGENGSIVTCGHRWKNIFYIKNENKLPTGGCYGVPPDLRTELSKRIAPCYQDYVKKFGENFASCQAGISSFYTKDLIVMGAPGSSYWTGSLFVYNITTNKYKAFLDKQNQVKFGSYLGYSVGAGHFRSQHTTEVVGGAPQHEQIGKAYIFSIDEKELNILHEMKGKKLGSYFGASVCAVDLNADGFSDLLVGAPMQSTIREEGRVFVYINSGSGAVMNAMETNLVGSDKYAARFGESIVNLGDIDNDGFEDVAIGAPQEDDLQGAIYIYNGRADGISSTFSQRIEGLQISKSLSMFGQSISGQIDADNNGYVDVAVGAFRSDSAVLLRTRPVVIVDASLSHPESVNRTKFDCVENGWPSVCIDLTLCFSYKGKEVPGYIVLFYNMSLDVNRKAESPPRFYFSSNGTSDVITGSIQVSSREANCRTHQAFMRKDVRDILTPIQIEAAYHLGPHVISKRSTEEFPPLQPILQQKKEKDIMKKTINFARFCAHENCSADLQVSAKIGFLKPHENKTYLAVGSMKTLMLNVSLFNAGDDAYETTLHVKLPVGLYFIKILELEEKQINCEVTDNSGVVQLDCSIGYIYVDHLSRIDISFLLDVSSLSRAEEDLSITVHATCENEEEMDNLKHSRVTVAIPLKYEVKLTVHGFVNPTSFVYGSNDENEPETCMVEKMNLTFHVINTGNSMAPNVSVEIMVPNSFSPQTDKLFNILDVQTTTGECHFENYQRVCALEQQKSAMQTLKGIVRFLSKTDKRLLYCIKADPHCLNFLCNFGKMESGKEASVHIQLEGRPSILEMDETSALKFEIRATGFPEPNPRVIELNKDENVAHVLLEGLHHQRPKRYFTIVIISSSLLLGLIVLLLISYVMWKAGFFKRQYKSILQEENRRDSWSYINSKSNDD
AP-2 complex subunit beta (Homo sapiens), sequence (P63010 whole entry, looked up, the tested form may be a part, one chain of several): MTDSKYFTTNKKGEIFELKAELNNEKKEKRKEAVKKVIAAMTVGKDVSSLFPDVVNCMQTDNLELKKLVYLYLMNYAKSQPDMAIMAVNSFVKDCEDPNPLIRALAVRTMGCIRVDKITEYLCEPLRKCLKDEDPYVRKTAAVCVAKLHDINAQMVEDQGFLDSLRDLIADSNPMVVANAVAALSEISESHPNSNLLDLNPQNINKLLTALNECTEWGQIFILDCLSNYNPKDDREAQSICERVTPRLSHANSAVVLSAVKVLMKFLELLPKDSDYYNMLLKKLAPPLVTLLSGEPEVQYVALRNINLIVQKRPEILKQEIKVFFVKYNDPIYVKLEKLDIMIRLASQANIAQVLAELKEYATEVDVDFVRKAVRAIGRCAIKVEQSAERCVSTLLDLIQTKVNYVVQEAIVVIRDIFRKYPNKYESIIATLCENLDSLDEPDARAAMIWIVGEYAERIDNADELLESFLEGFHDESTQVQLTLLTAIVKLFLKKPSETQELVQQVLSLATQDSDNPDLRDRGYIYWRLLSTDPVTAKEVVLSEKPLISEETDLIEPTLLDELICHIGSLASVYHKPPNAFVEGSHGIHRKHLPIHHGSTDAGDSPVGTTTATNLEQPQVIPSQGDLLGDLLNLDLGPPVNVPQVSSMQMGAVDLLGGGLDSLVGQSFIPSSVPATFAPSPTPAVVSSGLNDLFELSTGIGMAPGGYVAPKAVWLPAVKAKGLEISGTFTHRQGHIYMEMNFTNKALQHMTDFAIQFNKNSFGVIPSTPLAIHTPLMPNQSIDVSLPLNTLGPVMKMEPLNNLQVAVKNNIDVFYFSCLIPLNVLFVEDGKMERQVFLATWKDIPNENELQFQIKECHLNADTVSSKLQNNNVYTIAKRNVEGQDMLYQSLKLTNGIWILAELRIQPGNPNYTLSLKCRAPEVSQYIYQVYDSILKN

By inhibition is commonly meant the relative decrease from the control value, in per cent. As for `COc1ccc(C2C(C#N)=C(N)Oc3cc(C)[nH]c(=O)c32)c(OC)c1OC` (stereo not given), in experiment [1], the percent of DMSO control GFP is 88.2% (inactive). The figures for the GFP response vs DMSO in experiment [2] and in [4] were 117% (inactive) and 78.1% (inactive), respectively. Further, the percent response of DMSO control in experiment [3] was 92.6% (inactive). Further, in experiment [5], the GFP response, % of DMSO is 97% (inactive). The same compound gave a double positive events in experiment [6] of 63.8%. For the same compound, in experiment [6], the vesicle binding response is 168% (inactive). Besides, the inhibition in experiment [7] was 14.2% (inactive); in experiment [11], -3.85% (inactive); in experiment [15] it was 10% (inactive). Further, the superoxide response (% of plate) in experiment [8] is 97.7% (inactive). In experiment [9], the aptamer binding inhibition was 4% (inactive). The values for the response in experiment [10] and in experiment [12] were -4.98% (inactive) and -1.92% (inactive), respectively. Also, in [13], the binding (% of control) is 109% (inactive). Moreover, the efflux inhibition (fraction of control) in experiment [14] was 0.16 (inactive). In experiment [16], the differentiation response is 0% (inactive).

Turning to `CCOc1ccc(CC2CCC(=O)NC2=O)cc1` (stereo not given), the percent of DMSO control GFP in experiment [1] was 103% (inactive). Besides, the GFP response vs DMSO is 102% (inactive) in experiment [2] and 110% (inactive) in experiment [4]. In addition, the percent response of DMSO control in experiment [3] is 104% (inactive). Besides, the GFP response, % of DMSO in [5] was 115% (inactive). The double positive events in experiment [6] was determined as 64%. Also, the vesicle binding response in [6] is 156% (inactive). The inhibition in [7] is -3.67% (inactive); in [11], 12.5% (inactive); in [15], 9% (inactive). In experiment [8], the superoxide response (% of plate) was 105% (inactive). The aptamer binding inhibition in experiment [9] is 6% (inactive). Also, the results for the response in [10] and in experiment [12] were -15.9% (inactive) and -1.14% (inactive), respectively. The binding (% of control) in [13] is 95.7% (inactive). Further, in experiment [14], the efflux inhibition (fraction of control) was 0 (inactive). For the same compound, the differentiation response in experiment [16] was 20.6% (inactive).

Take `CC(C)c1ccc(/C=C/C(=O)O)cc1`: the percent of DMSO control GFP in experiment [1] is 96.3% (inactive). The results for the GFP response vs DMSO in experiment [2] and in [4] were 105% (inactive) and 161% (active), respectively. For the same compound, the percent response of DMSO control in experiment [3] was 81.5% (inactive). In [5], the GFP response, % of DMSO is 83.4% (inactive). Moreover, in [6], the double positive events was found to be 56.5%. In addition, in experiment [6], the vesicle binding response is 218% (inactive). Moreover, the inhibition in experiment [7] is 7.76% (inactive); in experiment [11], 3.59% (inactive); in experiment [15] it was 4% (inactive). Further, in experiment [8], the superoxide response (% of plate) was 99.5% (inactive). Further, the aptamer binding inhibition in [9] is 3% (inactive). For the same compound, the response in experiment [10] is 3.14% (inactive); in experiment [12], 1.59% (inactive). Further, the binding (% of control) in [13] was 94.5% (inactive). The efflux inhibition (fraction of control) in [14] was -0.35 (inactive). Also, in experiment [16], the differentiation response is -2.4% (inactive).

For `C[C@]12CC[C@@H]3c4ccc(O)cc4CC[C@H]3[C@@H]1CC[C@@H]2OC(=O)CCC(=O)O`, the percent of DMSO control GFP in experiment [1] was 102% (inactive). For the same compound, the GFP response vs DMSO in [2] was 103% (inactive); in experiment [4], 127% (inactive). For the same compound, in experiment [3], the percent response of DMSO control is 91.3% (inactive). For the same compound, the GFP response, % of DMSO in experiment [5] was 98.6% (inactive). Besides, in experiment [6], the double positive events came to 62.4%. The vesicle binding response in experiment [6] was 223% (inactive). Besides, the values for the inhibition in experiment [7], in experiment [11] and in [15] were -15.8% (inactive), 50.5% (inactive) and -12% (inactive), respectively. Besides, the superoxide response (% of plate) in experiment [8] was 86% (inactive). Besides, the aptamer binding inhibition in [9] is -7% (inactive). Also, the response in experiment [10] was 3.34% (inactive); in [12] it was -4.55% (inactive). The binding (% of control) in experiment [13] was 105% (inactive). Further, the efflux inhibition (fraction of control) in [14] is 0.46 (active). Also, the differentiation response in experiment [16] was 42.2% (inactive).

On to `COCCOC(=O)C1=C(N)OC2=C(C(=O)CCC2)C1c1cccnc1` (stereo not given), for which the percent of DMSO control GFP in experiment [1] is 105% (inactive). The GFP response vs DMSO was 105% (inactive) in experiment [2] and 89.4% (inactive) in [4]. In [3], the percent response of DMSO control was 100% (inactive). Further, the GFP response, % of DMSO in experiment [5] is 101% (inactive). Also, the double positive events in experiment [6] amounted to 59.9%. Also, the vesicle binding response in experiment [6] is 89.9% (inactive). Further, the values for the inhibition in [7], in experiment [11] and in experiment [15] were -5.64% (inactive), 4.01% (inactive) and -4% (inactive), respectively. Besides, in [8], the superoxide response (% of plate) is 99.2% (inactive). The aptamer binding inhibition in experiment [9] is 2% (inactive). For the same compound, the response in experiment [10] was -2.38% (inactive); in [12] it was 0.7% (inactive). In addition, the binding (% of control) in [13] was 99.3% (inactive). Moreover, the efflux inhibition (fraction of control) in [14] is -0.1 (inactive). Besides, in [16], the differentiation response is 7.09% (inactive).
